NSD2 HMT inh: NSD2 histone methyltransferase inhibitors, primary screen, biochemical, AlphaScreen, single concentration, set 2 | 0.54% of 310,000 active | inhibition, % at 12.5 µM | NSD2 peptide methylation, 120 min; in the data active = inhibition above about 50%
AF4-AF9 inh: inhibitors of AF4 peptide binding to AF9, primary screen, biochemical, AlphaScreen, biotin-AF4 peptide, FLAG-AF9, single point; 0.47% of 350,000 active; AID 651704, 2012; Protein AF-9 (Homo sapiens), P42568; inhibition, % at 10 µM;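 active = every replicate reaching a set inhibition limit, whatever the replicate mean, cut at about 25% in these data; inconclusive = mean inhibition reaches that limit but some replicates miss it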;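 also: 0% = plate neutral control median and 100% = total signal loss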
RAD52 anneal inh: RAD52 DNA annealing inhibitors, primary screen, biochemical, FRET, single point, set 2 | recombinant RAD52 DNA annealing, FRET fluorescence | inhibition, % at 18.7 µM | 0.46% of 360,000 active | AID 651710, 2012;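 active = every replicate showing at least 50% inhibition; inconclusive = mean inhibition at least 50% but not in every replicate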
Target sequence (P43351 whole entry, looked up): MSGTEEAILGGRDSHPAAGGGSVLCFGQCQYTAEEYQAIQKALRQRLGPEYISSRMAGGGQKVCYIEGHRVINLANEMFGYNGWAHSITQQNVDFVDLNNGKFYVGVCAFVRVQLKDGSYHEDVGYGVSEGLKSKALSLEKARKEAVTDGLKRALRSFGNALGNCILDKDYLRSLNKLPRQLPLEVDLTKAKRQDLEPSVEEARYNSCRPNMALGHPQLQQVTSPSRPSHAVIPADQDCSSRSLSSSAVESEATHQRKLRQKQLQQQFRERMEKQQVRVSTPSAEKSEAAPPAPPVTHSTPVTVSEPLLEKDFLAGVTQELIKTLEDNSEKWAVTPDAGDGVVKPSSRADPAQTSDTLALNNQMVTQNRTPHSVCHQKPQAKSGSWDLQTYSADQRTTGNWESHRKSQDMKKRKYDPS
Ecoli rRNA inh: reduced GFP signal of wild-type E. coli, primary screen, bacterial rRNA inhibitor project, GFP/RFP fluorescence, OD600, single point; GFP signal change (wild-type ribosome), % (test concentration not listed); 1.6% of 350,000 active; AID 720706, 2013; E. coli WT GFP vs humanized-ribosome RFP mutants, 24 h; stronger effect = lower value; DMSO median 0, no signal -100;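 active = significant combined selectivity score with lowered wild-type GFP, culture density cut under 30%, mutant RFP and density less affected; inactive = any of these conditions unmet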
Casp6 inh: human caspase-6 inhibitors, primary screen, biochemical, VEID-R110 fluorescence, single point, set 2; purified caspase-6, Z-VEID-R110 cleavage fluorescence; inhibition, % at 12.5 µM; 0.53% of 350,000 active;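 active = mean inhibition across replicates at least about 35%, with every replicate also reaching that limit, limit read from the data; inconclusive = only one of the two criteria met; inactive = neither criterion met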;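 also: 0% = median of neutral control wells and 100% = no fluorescence left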
AID977621: growth inhibition of wild-type GFP E. coli, dose response, H69 mutant RFP, cherry-pick | 1,900 tested, under 10 active | AID 977621, 2014 | shares compounds with Ecoli rRNA inh | E. coli wild-type GFP strain growth, fluorescence, 24 h | activity change, negative = inhibition at 50 µM;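 active = Wild-type ribosome reporter drop at least double the humanized mutant ribosome reporter drop, growth loss under a set limit; inconclusive = no clear call, values can overlap the other calls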;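 also: wild-type GFP and H69 mutant RFP strains grown together 50/50 in each well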
AID977628: E. coli growth inhibition, wild-type GFP versus h24 humanized RFP strain, dose response, h24 mutant RFP vs wild-type GFP, cherry-pick; shares compounds with Ecoli rRNA inh; E. coli WT GFP strain growth, fluorescence, 24 h; activity change, negative = inhibition at 50 µM; 1,900 tested, under 10 active; AID 977628, 2014;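 active = compound lowering the normal-ribosome reporter at least twice as much as the humanized-ribosome reporter, growth loss under a set limit; inconclusive = no clear call, values can overlap the other calls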;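 also: wild-type GFP and h24 humanized RFP strains co-cultured 1 to 1 per well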
Active calls of the source: *. Only some compounds are listed: those with a hit (about 2.5% of all), similar ones and a draw of the others.

`CC(C)(C)CC(C)(C)N=C1Nc2cc(Cl)c(Cl)cc2NC12C[C@H]1CCC(=O)N3CC[C@@H](C2)[C@@H]13` (some centres undefined) gave AF4-AF9 inh 8, RAD52 anneal inh -6, Ecoli rRNA inh 8 and Casp6 inh -2.
`COc1ccccc1-c1ccc2c(c1)O[C@H](CN(C)CC1CC1)[C@H](C)CN([C@@H](C)CO)S2(=O)=O` gave Ecoli rRNA inh 3.
Screening C/C=C/c1cnc2c(c1)C(=O)N([C@H](C)CO)C[C@@H](C)[C@H](CN(C)C(=O)NCCC)O2 returned AF4-AF9 inh -1, RAD52 anneal inh 6, Ecoli rRNA inh 6 and Casp6 inh 5.
Cc1ccc(-c2ccc3c(c2)O[C@H](CN(C)C(=O)CN(C)C)[C@H](C)CN([C@H](C)CO)S3(=O)=O)cc1 was read as AF4-AF9 inh 7, RAD52 anneal inh 11, Ecoli rRNA inh 4 and Casp6 inh 0.
Screening CN(c1ccc(C(=O)NCc2cccs2)cc1)S(=O)(=O)c1ccccc1 returned NSD2 HMT inh -2, AF4-AF9 inh 0, RAD52 anneal inh -13, Ecoli rRNA inh -18*, Casp6 inh -5, AID977621 -5.3 and AID977628 -4.9.
COc1ccc(NC(=O)Nc2cccc3c2O[C@H](CN(C)S(=O)(=O)c2ccc(Cl)cc2)[C@@H](C)CN([C@@H](C)CO)C3=O)cc1 was read as AF4-AF9 inh 2, RAD52 anneal inh -15, Ecoli rRNA inh 0, Casp6 inh 0, AID977621 -4.9 and AID977628 -6.
Screening CCc1ccc(NC(=O)CCc2c(C)nn(-c3ccc(N4CCCCC4)nn3)c2C)cc1 returned NSD2 HMT inh -1, AF4-AF9 inh 2, RAD52 anneal inh -1, Ecoli rRNA inh -23*, Casp6 inh -3, AID977621 4.5 and AID977628 inconclusive.
`COC(=O)c1cc2ccccc2n1S(=O)(=O)c1ccccc1` gave NSD2 HMT inh -1, AF4-AF9 inh 0, RAD52 anneal inh -10, Ecoli rRNA inh -32*, Casp6 inh -3, AID977621 -1.5 and AID977628 -10.
Screening O=C1OCCC1Sc1nc2ccccc2c(=O)n1Cc1ccccc1 (centres undefined) returned NSD2 HMT inh 0, AF4-AF9 inh 3, RAD52 anneal inh 8, Ecoli rRNA inh -21*, Casp6 inh 3 and AID977628 -15.
`O=C(Cc1ccccn1)NCC[C@H]1CC[C@H](NC(=O)Nc2ccc(Cl)cc2)[C@@H](CO)O1` gave AF4-AF9 inh -19, RAD52 anneal inh -6, Ecoli rRNA inh -1 and Casp6 inh 1.
For O=C(CCC(=O)N1CCN(c2ccc(F)cc2)CC1)c1ccc(F)cc1 the results were AF4-AF9 inh -10, RAD52 anneal inh -3, Ecoli rRNA inh -20*, Casp6 inh -3, AID977621 -1.8 and AID977628 -12.
Cc1ccc(C(=O)NC(=O)CSc2nncn2C)cc1 was read as NSD2 HMT inh 1, AF4-AF9 inh -1, RAD52 anneal inh -12, Ecoli rRNA inh 8 and Casp6 inh 1.
`COc1ccc(NC(=O)Nc2cccc3c2O[C@H](CN(C)S(=O)(=O)c2ccc(C)cc2)[C@H](C)CN([C@@H](C)CO)C3=O)cc1` gave AF4-AF9 inh 3, RAD52 anneal inh -2, Ecoli rRNA inh -19*, Casp6 inh 3 and AID977628 inconclusive.
Screening C[C@H](CO)N1C[C@H](C)[C@H](CN(C)Cc2ccc3c(c2)OCO3)Oc2ncc(/C=C/c3ccccc3)cc2C1=O returned AF4-AF9 inh 3, RAD52 anneal inh 5, Ecoli rRNA inh -9 and Casp6 inh 0.
Screening CC(=O)Nc1ccc(-c2ccnc3c2CC(C)(C(=O)Nc2ccc4c(c2)OCO4)O3)cc1 (centres undefined) returned NSD2 HMT inh 10, AF4-AF9 inh 6, RAD52 anneal inh -20, Ecoli rRNA inh -23*, Casp6 inh 4 and AID977621 -12.
CCSc1nc2ccccc2c(=O)n1CCc1ccc(OC)c(OC)c1 was read as NSD2 HMT inh -1, AF4-AF9 inh -4, RAD52 anneal inh -2, Ecoli rRNA inh -33*, Casp6 inh 5 and AID977628 inconclusive.
S=c1nc(-c2cc(Cl)cc(Cl)c2)[nH][nH]1 was read as NSD2 HMT inh -1, AF4-AF9 inh -2, RAD52 anneal inh -15, Ecoli rRNA inh -17*, Casp6 inh -3, AID977621 -14 and AID977628 inconclusive.
For CC(C)N1CCc2c(sc(NC(=O)Cc3ccccc3)c2C(N)=O)C1 the results were AF4-AF9 inh 1, RAD52 anneal inh -2, Ecoli rRNA inh 9 and Casp6 inh 0.
Cc1noc(C)c1NC(=O)Nc1ccc2c(c1)C(=O)N([C@@H](C)CO)C[C@H](C)[C@H](CN(C)C(=O)Nc1ccc3c(c1)OCO3)OCCCC[C@H](C)O2 was read as AF4-AF9 inh 2, RAD52 anneal inh -4, Ecoli rRNA inh 2, Casp6 inh 1 and AID977628 inconclusive.
O=C(NCc1ccccn1)c1ccc(Cl)c(S(=O)(=O)Nc2ccccc2C(=O)NCc2ccccn2)c1 was read as NSD2 HMT inh -3, AF4-AF9 inh 6, RAD52 anneal inh -8, Ecoli rRNA inh -5 and Casp6 inh 6.
Nc1ccccc1Nc1ccc([N+](=O)[O-])cc1[N+](=O)[O-] was read as NSD2 HMT inh 26, AF4-AF9 inh 10, RAD52 anneal inh -4, Ecoli rRNA inh -24*, Casp6 inh -1, AID977621 -17 and AID977628 -19.
For C[C@@H]1CN([C@@H](C)CO)C(=O)c2cc(NC(=O)NC3CCCCC3)ccc2O[C@@H]1CN(C)Cc1ccc(Oc2ccccc2)cc1 the results were AF4-AF9 inh 1, RAD52 anneal inh -9, Ecoli rRNA inh 2 and Casp6 inh 5.
`CC(=O)Oc1ccc(N(c2ccccc2)S(=O)(=O)c2ccc(C)cc2)cc1` gave NSD2 HMT inh -5, AF4-AF9 inh -3, RAD52 anneal inh -5, Ecoli rRNA inh -24*, Casp6 inh 6 and AID977628 -5.
Screening CN(c1ccccc1)S(=O)(=O)c1cccc(NC(=O)CCNC(=O)c2ccc([N+](=O)[O-])cc2)c1 returned NSD2 HMT inh 3, AF4-AF9 inh 3, RAD52 anneal inh -14, Ecoli rRNA inh -17*, Casp6 inh 1, AID977621 -4.7 and AID977628 inconclusive.

Compound activity from PubChem.
